Results reported in publication PMC5540273 (PLoS ONE, 2017).

tested on: T1, DRAK1; conditions: concentration: 1 μM, replicates: in singlicate; n = 1
T1 construct: gene STK17A
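Further: KINOMEscan kinase panel screen.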

SMILES | %Inh [%]
CN1c2ccc(-c3ccc(C(N)=O)cc3)cc2-c2[nH]ncc2S1(=O)=O | 52
Cl.Cl.Cl.N#Cc1ccc(CCNc2nccc(-c3cccc(CN4CCNCC4)c3)n2)cc1 [GSK2137462] | 0
Cn1cncc1C(=O)NC1CCN(c2ccnc(Nc3ccc(F)cc3)n2)C1 (stereo not shown) [GSK1379717] | 0
CS(=O)(=O)CCNCc1nc(-c2ccc3ncnc(Nc4ccc5c(cnn5Cc5ccccc5)c4)c3c2)cs1.Cl.Cl [GW569716] | 35
Cc1cnc(N)c(/C=C/c2cncc(C(=O)NCCc3ccc(Cl)cc3Cl)c2)c1.Cl [GSK190937] | 18
CNCc1ccc2nc(NC(=O)c3ccc(C(C)(C)C)cc3)cn2c1 | 11
CNc1cc(-c2ccc3c(N)n[nH]c3c2)nc(N)n1 [GSK2224810] | 95.3
CNc1nc(-c2ccc3c(N)n[nH]c3c2)cc(N2C[C@@H](C(=O)Nc3ccccc3)CC[C@H]2C)n1 [GSK2298859] | 97.6
COc1ccc(Nc2nccc(N3CCC(NC(=O)c4cc5ccccc5s4)C3)n2)cc1 (stereo not shown) [GSK1379738] | 0
COc1ccc(CSc2nnc(-c3ccc4nccn4c3)o2)cc1C(F)(F)F | 31
